Details in all cases: Compound concentration 20.0 uM, Protein concentration 2.0 uM, Result type QC Liability
Assay [1] deals with Tyrosine-protein kinase ABL1 (Homo sapiens) (UniProt P00519).
In assay [2] the target is Cyclin-dependent kinase 2 (Homo sapiens) (UniProt P24941).
In assay [3] the target is Casein kinase I isoform delta (Homo sapiens) (UniProt P48730).
Assay [4] addresses Glycogen synthase kinase-3 beta (Homo sapiens) (UniProt P49841).
Assay [5] has as its target Mitogen-activated protein kinase 1 (Homo sapiens) (UniProt P28482).
Assay [6] addresses T1, Aurora kinase A (Homo sapiens) (UniProt O14965).
T1 sequence (whole entry): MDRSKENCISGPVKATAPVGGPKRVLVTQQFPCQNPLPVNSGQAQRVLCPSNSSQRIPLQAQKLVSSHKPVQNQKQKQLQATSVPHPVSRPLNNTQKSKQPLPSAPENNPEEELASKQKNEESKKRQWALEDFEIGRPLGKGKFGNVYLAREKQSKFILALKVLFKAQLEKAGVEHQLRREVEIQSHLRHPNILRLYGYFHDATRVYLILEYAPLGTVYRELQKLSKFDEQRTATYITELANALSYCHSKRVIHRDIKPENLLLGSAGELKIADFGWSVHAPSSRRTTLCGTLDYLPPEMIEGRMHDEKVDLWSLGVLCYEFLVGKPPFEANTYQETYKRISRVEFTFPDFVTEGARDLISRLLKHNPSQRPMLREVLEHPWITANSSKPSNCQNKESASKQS

Among the data in ChEMBL document CHEMBL5308504, “Tm Shift (DSF) assay results for EUbOPEN Chemogenomics Library” (2023) are ΔTm values, retold here.

Each structure is given as a SMILES string.

Broadly, the ΔTm is the change in melting temperature against a reference sample.

Chain of Mitogen-activated protein kinase 1 (Homo sapiens) (P28482 whole entry): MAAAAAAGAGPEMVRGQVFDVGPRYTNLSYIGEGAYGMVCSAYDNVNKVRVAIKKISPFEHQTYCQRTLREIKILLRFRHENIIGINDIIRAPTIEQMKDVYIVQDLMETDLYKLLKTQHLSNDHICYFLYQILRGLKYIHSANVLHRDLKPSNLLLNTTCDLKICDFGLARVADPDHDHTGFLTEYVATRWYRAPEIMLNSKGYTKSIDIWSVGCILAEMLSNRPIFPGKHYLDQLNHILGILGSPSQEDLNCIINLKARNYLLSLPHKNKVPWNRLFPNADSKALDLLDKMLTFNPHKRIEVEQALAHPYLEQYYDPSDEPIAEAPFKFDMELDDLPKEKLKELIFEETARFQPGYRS
Chain of Glycogen synthase kinase-3 beta (Homo sapiens) (P49841 whole entry, looked up): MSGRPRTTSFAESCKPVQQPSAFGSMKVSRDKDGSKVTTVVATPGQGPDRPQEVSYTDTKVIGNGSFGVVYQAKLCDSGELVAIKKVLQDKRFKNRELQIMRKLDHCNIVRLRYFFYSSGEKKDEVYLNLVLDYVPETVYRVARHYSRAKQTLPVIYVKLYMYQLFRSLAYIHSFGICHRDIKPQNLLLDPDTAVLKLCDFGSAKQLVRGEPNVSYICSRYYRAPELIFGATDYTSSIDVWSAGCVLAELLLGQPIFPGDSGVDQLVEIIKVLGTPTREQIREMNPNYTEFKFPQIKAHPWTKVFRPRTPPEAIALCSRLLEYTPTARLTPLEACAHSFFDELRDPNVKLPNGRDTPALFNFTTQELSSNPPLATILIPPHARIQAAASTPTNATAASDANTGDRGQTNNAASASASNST
Chain of Casein kinase I isoform delta (Homo sapiens) (P48730 whole entry, looked up, canonical isoform): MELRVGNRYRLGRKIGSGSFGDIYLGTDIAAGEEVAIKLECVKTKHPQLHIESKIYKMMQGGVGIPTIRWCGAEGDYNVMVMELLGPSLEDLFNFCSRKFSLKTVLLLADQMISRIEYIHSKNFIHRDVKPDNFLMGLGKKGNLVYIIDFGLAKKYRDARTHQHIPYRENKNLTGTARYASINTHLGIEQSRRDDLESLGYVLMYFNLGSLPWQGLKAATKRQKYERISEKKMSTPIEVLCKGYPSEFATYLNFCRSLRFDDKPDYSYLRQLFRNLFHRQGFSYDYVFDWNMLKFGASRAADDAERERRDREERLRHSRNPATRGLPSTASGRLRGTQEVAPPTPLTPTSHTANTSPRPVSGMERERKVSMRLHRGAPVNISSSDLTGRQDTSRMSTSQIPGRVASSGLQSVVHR
Chain of Tyrosine-protein kinase ABL1 (Homo sapiens) (P00519 whole entry): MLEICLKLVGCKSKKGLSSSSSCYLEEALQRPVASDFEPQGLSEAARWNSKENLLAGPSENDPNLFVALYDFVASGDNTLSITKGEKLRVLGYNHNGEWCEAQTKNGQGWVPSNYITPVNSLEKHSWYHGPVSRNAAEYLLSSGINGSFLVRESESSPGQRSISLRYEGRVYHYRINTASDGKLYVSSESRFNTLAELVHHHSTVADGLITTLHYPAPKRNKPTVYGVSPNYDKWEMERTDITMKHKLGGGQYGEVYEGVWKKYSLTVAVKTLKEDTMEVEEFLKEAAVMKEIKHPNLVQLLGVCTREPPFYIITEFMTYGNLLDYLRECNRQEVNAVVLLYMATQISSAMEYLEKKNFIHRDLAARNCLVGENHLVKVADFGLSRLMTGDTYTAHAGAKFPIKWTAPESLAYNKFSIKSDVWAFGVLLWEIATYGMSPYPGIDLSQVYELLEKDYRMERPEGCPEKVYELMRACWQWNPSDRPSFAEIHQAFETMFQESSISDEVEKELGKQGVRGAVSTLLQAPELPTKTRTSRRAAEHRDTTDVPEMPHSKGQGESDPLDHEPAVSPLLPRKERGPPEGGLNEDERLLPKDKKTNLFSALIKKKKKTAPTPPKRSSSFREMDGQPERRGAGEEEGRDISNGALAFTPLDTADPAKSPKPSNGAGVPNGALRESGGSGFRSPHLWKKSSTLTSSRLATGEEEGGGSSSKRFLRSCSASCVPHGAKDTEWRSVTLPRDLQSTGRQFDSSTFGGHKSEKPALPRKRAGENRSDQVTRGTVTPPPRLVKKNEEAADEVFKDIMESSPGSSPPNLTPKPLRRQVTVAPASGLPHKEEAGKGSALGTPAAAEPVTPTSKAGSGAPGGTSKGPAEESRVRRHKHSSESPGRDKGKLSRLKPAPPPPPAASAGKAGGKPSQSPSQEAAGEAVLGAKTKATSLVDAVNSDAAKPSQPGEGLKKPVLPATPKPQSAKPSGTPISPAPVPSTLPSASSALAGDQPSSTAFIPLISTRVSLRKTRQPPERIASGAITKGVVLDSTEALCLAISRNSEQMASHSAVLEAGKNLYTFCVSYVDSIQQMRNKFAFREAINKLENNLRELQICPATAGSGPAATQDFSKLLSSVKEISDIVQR

For `C[C@H]1CN(C2COC2)CCN1c1ccc(Nc2cc(-c3ccnc(N4CCn5c(cc6c5CC(C)(C)C6)C4=O)c3CO)cn(C)c2=O)nc1`, the ΔTm is 3.14 °C in assay [1]; -0.09 °C in assay [2]; 0.48 °C in assay [3]; -0.54 °C in assay [4]; -0.67 °C in assay [5]; 1.75 °C in assay [6].

On to `CCn1c(CNC(=O)c2nc(Cl)cnc2N)[n+](CC)c2ccc(C(=O)N(C)CCN(C)C)cc21`, for which the ΔTm in assay [1] is 0.14 °C; in assay [2] it was 0.44 °C; in assay [3], 0.35 °C; in assay [4] it was -0.7 °C; in assay [5], 0.33 °C; in assay [6], -0.18 °C.

As for `CCc1ccc(N(CC(C)C)S(=O)(=O)c2ccc(OCC3CCOCC3)c(CO)c2)cc1`, the ΔTm in assay [1] is -3.79 °C; in assay [2], 0.33 °C; in assay [3] it was 0.71 °C; in assay [4], 0 °C; in assay [5], 0.2 °C; in assay [6] it was -8.48 °C.

Take `Cn1ccc(Cn2cnc(-c3ccc(F)cc3)c2-c2ccnc3[nH]ccc23)n1`: the ΔTm in assay [1] is 0.71 °C; in assay [2], 0.42 °C; in assay [3], 6.32 °C; in assay [4], -0.53 °C; in assay [5], 0.21 °C; in assay [6], -0.97 °C.

On to `O=C(O)c1ccc(OCCCc2ccc(OCCCCOC3CCCCC3)cc2)c(C(=O)NC2CCCC(C(=O)O)C2)c1` (stereo unspecified), for which the ΔTm in assay [1] was -0.97 °C; in assay [2] it was -0.34 °C; in assay [3], 0.18 °C; in assay [4], -0.84 °C; in assay [5], -0.39 °C; in assay [6], -1.1 °C.

Regarding `CN(C(=O)c1cnn2cccnc12)c1cc2c(cc1N1CCOCC1)C(=O)N(C[C@@H](F)C(C)(C)O)C2`, the ΔTm in assay [1] is 0.37 °C; in assay [2], -0.41 °C; in assay [3] it was -0.06 °C; in assay [4] it was -0.42 °C; in assay [5] it was 0.49 °C; in assay [6] it was -0.66 °C.

For `Cc1ccc(-c2cn3nc(C(=O)NC4(c5ccc(F)cc5)CN(C)C4)c(C(C)C)c3c(=O)[nH]2)cc1C`, the ΔTm was -0.12 °C in assay [1]; 0.03 °C in assay [2]; 0.69 °C in assay [3]; -0.83 °C in assay [4]; 0.08 °C in assay [5]; 0.49 °C in assay [6].

For the compound `Cc1cc(CN(CC(=O)Nc2ccc(Cl)cc2Cl)C2CCCCC2)ccc1OCC(=O)O`, the thermal shift (ΔTm) is -1.67 °C in assay [1]; -2.21 °C in assay [2]; -0.47 °C in assay [3]; -3.13 °C in assay [4]; -1.06 °C in assay [5]; -2 °C in assay [6].

On to `CC(C)(O)c1cn(-c2ccc(-c3cccc(S(C)(=O)=O)c3)cc2)c(C(C)(C)c2ccccc2Cl)n1`, for which the shift in melting temperature (ΔTm) in assay [1] was -1.7 °C; in assay [2] it was 0.08 °C; in assay [3], -0.27 °C; in assay [4], -0.99 °C; in assay [5], 0.15 °C; in assay [6], -3.66 °C.

As to `COC[C@@H](C)N[C@H]1CC[C@H](Nc2cc(-c3cccc(NCC4(C#N)CCOCC4)n3)c(Cl)cn2)CC1`, the ΔTm was 0.33 °C in assay [1]; -1.43 °C in assay [2]; 0.03 °C in assay [3]; -0.08 °C in assay [4]; 0.43 °C in assay [5]; 0.38 °C in assay [6].

On to `CC[C@@H](CO)Nc1nc(Nc2cccc(NC(=O)C(C)(C)C)c2)ncc1F`, for which the shift in melting temperature (ΔTm) in assay [1] is 1.74 °C; in assay [2] it was 1.9 °C; in assay [3] it was 0.38 °C; in assay [4] it was 3.34 °C; in assay [5], 0.54 °C; in assay [6], 9.07 °C.

On to `CN1CCC(C#N)(NC(=O)[C@@H](NC(=O)N2CCOCC2)C(C)(C)C)CC1`, for which the ΔTm is -0.07 °C in assay [1]; 0.23 °C in assay [2]; 0.3 °C in assay [3]; -0.75 °C in assay [4]; 0.52 °C in assay [5]; -0.18 °C in assay [6].

Consider `C=C(F)C(=O)N1CCN(c2nc(OC[C@@H]3CCCN3C)nc3c2CCN(c2cccc4cccc(Cl)c24)C3)C[C@@H]1CC#N`, for which the ΔTm in assay [1] was -0.03 °C; in assay [2] it was 0.01 °C; in assay [3], 0.31 °C; in assay [4], 0.36 °C; in assay [5] it was 0.14 °C; in assay [6] it was -0.49 °C.

Regarding `COc1ccc(-c2c(-c3ccccc3)oc3ncnc(O[C@H](C)CCCCC(=O)O)c23)cc1`, the ΔTm in assay [1] is -0.07 °C; in assay [2], -2.59 °C; in assay [3] it was -0.84 °C; in assay [4], -2 °C; in assay [5] it was -3.65 °C; in assay [6], 5.26 °C.

As to `Cn1c(Nc2c(Cl)cccc2Cl)nc2ccc3nc[nH]c(=O)c3c21`, the ΔTm in assay [1] is 9.85 °C; in assay [2], 0.91 °C; in assay [3], 0.64 °C; in assay [4], 1.08 °C; in assay [5], 0.09 °C; in assay [6], 1.49 °C.

For `CCCCC[C@@](C)(O)/C=C/[C@H]1C(=O)CC(O)C1C/C=C\CCCC(=O)O` (stereo partly specified), the ΔTm in assay [1] was -0.65 °C; in assay [2], 0.16 °C; in assay [3], -0.52 °C; in assay [4], 0.15 °C; in assay [5], -0.04 °C; in assay [6] it was -0.74 °C.

In the case of `CC(C)(O)[C@H]1CC[C@H](Nc2ccc3ncc(-c4cccc(C(F)(F)F)c4)n3n2)CC1`, the ΔTm is 0.38 °C in assay [1]; 1.53 °C in assay [2]; 3.57 °C in assay [3]; 2.41 °C in assay [4]; 0.62 °C in assay [5]; 0.74 °C in assay [6].

As for `CCOC(=O)CS(=O)(=O)c1ccc([C@@H](CO)NC(=O)c2cc3c(Cl)c(Cl)c(C)cc3n2C)cc1`, the ΔTm in assay [1] is -1.39 °C; in assay [2] it was 0.21 °C; in assay [3], 1.93 °C; in assay [4] it was -1.8 °C; in assay [5], 0.66 °C; in assay [6], -4.67 °C.

Consider `Cc1c(CN2CCC3(CC2)CN(c2ncnc4sc(CC(F)(F)F)cc24)C3)ccc2c1cc(C#N)n2CC(N)=O`, for which the ΔTm was 0.27 °C in assay [1]; -0.01 °C in assay [2]; 0.92 °C in assay [3]; 0.64 °C in assay [4]; 0.12 °C in assay [5]; 0.16 °C in assay [6].

As for `CCN1C(=O)c2cc(C)ccc2N(C)c2ncccc21`, the ΔTm was -0.36 °C in assay [1]; 0.32 °C in assay [2]; 0.14 °C in assay [3]; -0.36 °C in assay [4]; 0.23 °C in assay [5]; 0.08 °C in assay [6].

Take `C/C=C1\C(=O)CC2C3CCC4=CC(=O)CC[C@]4(C)C3CC[C@]12C` (stereo partly specified): the ΔTm was 0.07 °C in assay [1]; -0.3 °C in assay [2]; 0.63 °C in assay [3]; -1.05 °C in assay [4]; 0.47 °C in assay [5]; -1.78 °C in assay [6].

As to `C[C@@H]1C[C@H](C)CN(c2ncc(Cl)c(Nc3ccc4c(c3)cc(OC(C)(C)C(=O)O)c(=O)n4C)n2)C1`, the ΔTm in assay [1] is -0.58 °C; in assay [2], 0.18 °C; in assay [3], -0.08 °C; in assay [4], -1.47 °C; in assay [5], 0.14 °C; in assay [6], 0.18 °C.

Take `COCc1nc2cnc3cc(-c4c(C)noc4C)c(OC[C@H]4CCNC4)cc3c2n1[C@H](C)c1ccccc1`: the thermal shift (ΔTm) in assay [1] was 0.08 °C; in assay [2], 0.87 °C; in assay [3] it was 0.07 °C; in assay [4], -0.83 °C; in assay [5] it was 0.35 °C; in assay [6], -0.39 °C.

Take `Cc1cc2c(cc(C(=O)N[C@H](CO)c3ccc(S(=O)(=O)CC(=O)O)cc3)n2C)c(Cl)c1Cl`: the ΔTm in assay [1] is 1.12 °C; in assay [2] it was -0.15 °C; in assay [3] it was -1.41 °C; in assay [4], -0.78 °C; in assay [5], 0.62 °C; in assay [6], 3.77 °C.

For `Cc1cc(NC(=O)c2cccc(NC(=O)/C=C/CN(C)C)c2)ccc1Nc1nccc(-c2cccnc2)n1`, the ΔTm in assay [1] amounted to 3.79 °C; in assay [2], 1.64 °C; in assay [3] it was 4.02 °C; in assay [4] it was 6.68 °C; in assay [5] it was 1.52 °C; in assay [6], 5.38 °C.

For `Cc1cnc(Nc2ccc(C(=O)N3CCN(C)CC3)cc2)nc1N[C@@H]1CCC[C@@H]1C(N)=O`, the ΔTm in assay [1] came to 5.89 °C; in assay [2], 6.47 °C; in assay [3] it was 0.27 °C; in assay [4], 3.07 °C; in assay [5], 1.68 °C; in assay [6], 14.7 °C.
